The values below come from PubChem BioAssay.

The source made the active and inactive calls. Unless noted, the rule behind the calls is not given here.

Test [1] is described as follows: compounds binding Alexa647 anti-His antibody – biochemical, small-molecule microarray, 635 nm fluorescence, artefact control for SMM control protein annotation, primary screen (AID 1128).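 Note: score merges feature fluorescence with signal-to-noise for each printed compound spot.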 Particulars: higher = more signal.
Test [2] relates to Human papillomavirus type 1a E7 protein (residues 1-88). Nature of the test: HPV1a E7 small-molecule binders, primary screen, biochemical, small-molecule microarray, residues 1-88, 635 nm (AID 1129). The conditions noted are these: small-molecule microarray binding, fluorescence 635 nm; higher = more signal.
Test [3] concerns the target Focal adhesion kinase 1 (Homo sapiens) (UniProt Q05397). Nature of the test: PTK2 protein binding on printed compound slides – biochemical, small-molecule microarray, 635/667 nm fluorescence, BSA, DTT, primary screen (AID 1130).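 Note: composite of spot emission at 667 nm and signal to noise over triplicate slides.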 The conditions noted are these: 635 nm fluorescence, higher = more signal.
Test [4] deals with Fibrinogen (Alexa647-labelled). Nature of the test: Alexa647-fibrinogen binding to printed small molecules – biochemical, small-molecule microarray, 635/667 nm fluorescence, artefact control for SMM control-protein annotation, profiling panel (AID 1131).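 Note: z-score merges 667 nm fluorescence with per-spot signal-to-noise over triplicate slides.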 The conditions noted are these: fibrinogen-A647 binding fluorescence, higher = more signal.
The target of test [5] is Follistatin (Homo sapiens) (UniProt P19883). In words: FST protein binding to printed compounds – biochemical, small-molecule microarray, 635/667 nm fluorescence, primary screen (AID 1132). Particulars: 635 nm fluorescence, higher = more signal.
Test [6] addresses Fibroblast growth factor 2 (Homo sapiens) (UniProt P09038). In words: basic fibroblast growth factor binding to printed compounds – biochemical, small-molecule microarray, 635/667 nm fluorescence, primary screen (AID 1133). The conditions noted are these: FGF2, fluorescence 635/667, higher = more signal.
A short description of test [7]: JC-1 mitochondrial potential readout, lung cancer cells – cell-based, A549, JC-1 fluorescence, basal, 24 h, 100 nL, profiling panel (AID 1138).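 Note: A549 lung adenocarcinoma cells under basal conditions with no added stimulus; test concentration not given here.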 The conditions noted are these: higher = more signal.
A further test concerns Lefty1. Nature of the test: Lefty1 protein binding to printed compounds – biochemical, small-molecule microarray, 635/667 nm fluorescence, primary screen (AID 1139). Particulars: fluorescence 635/667, higher = more signal.
In test [8] the test system is wheat germ agglutinin (Triticum aestivum), Alexa647-labelled. Nature of the test: Alexa647-WGA lectin binding to printed small molecules – biochemical, small-molecule microarray, 635/667 nm fluorescence, artefact control for SMM control-protein annotation, profiling panel (AID 1140).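 Note: score merges 667 nm feature emission with signal to noise over triplicate slides.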 The conditions noted are these: WGA-A647 binding, 635 nm fluorescence, higher = more signal.

Test [9] deals with Luciferin 4-monooxygenase (Photinus pyralis) (UniProt P08659). In words: inhibition of purified Photinus pyralis luciferase – biochemical, luminescence, purified enzyme, 2006 set, primary screen (AID 1141).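 Note: cell-free assay with purified firefly luciferase at 100 ng per well in PBS; test concentration not given here.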 The conditions noted are these: purified firefly luciferase, SteadyGlo luminescence, 30 min; higher = more signal, called active from +8 up or from −8 down.
Test [10] relates to Wnt5a (protein binding on small-molecule microarray). Nature of the test: small molecules binding Wnt5a protein – biophysical, small-molecule microarray, 635/667 nm fluorescence, primary screen (AID 1142).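 Note: fluorescence read at 667 nm with signal to noise per printed feature.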 The conditions noted are these: 635 nm fluorescence, higher = more signal.
A short description of test [11]: ATP-based viability of Huh7 replicon cells – cell-based, CellTiter-Glo luminescence, basal, 48 h, cytotoxicity control for HCV replication inhibitor project, primary screen (AID 1143).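 Note: Huh7 hepatoma cells carrying a hepatitis C replication reporter with no stimulus; test concentration not given here.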 The conditions noted are these: higher = more signal, called active from +8 up or from −8 down. Background: Replicon systems follow genome replication, usually without infectious particles.

The nature of test [12]: Pseudomonas biofilm growth suppression – PAO1 strain, BacTiter-Glo luminescence, LB-PBS, primary screen (AID 1144). Particulars: P. aeruginosa PAO1 biofilm, 12 h, higher = more signal.
Test [13] is described as follows: basal CRE-LacZ reporter activity in PC12 – cell-based, unstimulated, primary screen (AID 1145). Particulars: no forskolin, luminescence, 4.5 h, higher = more signal, called active from +8 up or from −8 down.
Test [14] in a line: forskolin-driven CRE-LacZ activity in PC12 – cell-based, CRE-LacZ reporter, forskolin-stimulated, primary screen (AID 1146).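 Note: PC12 cells with 6xCRE LacZ reporter stimulated by forskolin 10 µM; beta-galactosidase reporter signal reflecting CREB driven transcription.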 Particulars: luminescence, 4.5 h, higher = more signal, called active from +8 up or from −8 down.
Test [15] addresses Streptavidin (Streptomyces avidinii) (UniProt P22629). Nature of the test: compounds binding control protein streptavidin – biophysical, small-molecule microarray, 635/667 nm fluorescence, artefact control for SMM compound annotation, primary screen (AID 1147).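 Note: signal reflects streptavidin binding to arrayed compounds as a control protein.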 Particulars: higher = more signal.
Test [16] in a line: probe aInhba binding on compound microarray – biochemical, small-molecule microarray, 635/667 nm fluorescence, primary screen (AID 1148).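 Note: score merges 667nm spot fluorescence with signal-to-noise for antibody binding to printed compounds.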 The conditions noted are these: higher = more signal.
For test [17], the target named is Torsin-1A (Homo sapiens) (UniProt O14656). Nature of the test: TOR1A wild-type binding on microarray – cell lysate, small-molecule microarray, lysate, 635/667 nm, primary screen (AID 1149). Particulars: COS7 hTOR1A-WT lysate, 635 nm fluorescence, higher = more signal.
Test [18] shares this target. In words: torsin A mutant lysate binding on microarrays – cell lysate, small-molecule microarray, COS7 lysate, 635/667 nm fluorescence, primary screen (AID 1150).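 Note: score pools 667 nm emission and signal to noise measuring lysate protein binding.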 The conditions noted are these: COS7 hTOR1A mutant lysate, 635 nm fluorescence, higher = more signal.
Test [19] has as its system Sonic hedgehog protein (Shh). Nature of the test: Sonic hedgehog microarray binding compounds – biochemical, small-molecule microarray, 635/667 nm fluorescence, primary screen (AID 1151).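 Note: Shh protein binding to compounds spotted on small-molecule microarray slides; score combines spot fluorescence intensity with signal-to-noise across triplicate slides.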 Particulars: 635 nm fluorescence, higher = more signal.

Chain of Streptavidin (Streptomyces avidinii) (P22629 whole entry, looked up): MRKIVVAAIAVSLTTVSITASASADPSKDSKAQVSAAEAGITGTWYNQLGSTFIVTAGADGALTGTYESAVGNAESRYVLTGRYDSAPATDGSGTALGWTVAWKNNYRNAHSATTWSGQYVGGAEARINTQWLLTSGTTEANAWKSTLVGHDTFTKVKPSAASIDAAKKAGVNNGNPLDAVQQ
Chain of Fibroblast growth factor 2 (Homo sapiens) (P09038 whole entry, looked up): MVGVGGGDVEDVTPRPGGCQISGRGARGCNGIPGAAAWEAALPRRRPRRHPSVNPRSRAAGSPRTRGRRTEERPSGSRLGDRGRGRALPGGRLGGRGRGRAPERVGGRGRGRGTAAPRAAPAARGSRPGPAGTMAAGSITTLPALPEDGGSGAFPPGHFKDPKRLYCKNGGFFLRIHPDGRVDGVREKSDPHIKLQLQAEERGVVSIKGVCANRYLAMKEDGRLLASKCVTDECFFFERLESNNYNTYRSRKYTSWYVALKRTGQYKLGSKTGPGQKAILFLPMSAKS
Chain of Luciferin 4-monooxygenase (Photinus pyralis) (P08659 whole entry, looked up): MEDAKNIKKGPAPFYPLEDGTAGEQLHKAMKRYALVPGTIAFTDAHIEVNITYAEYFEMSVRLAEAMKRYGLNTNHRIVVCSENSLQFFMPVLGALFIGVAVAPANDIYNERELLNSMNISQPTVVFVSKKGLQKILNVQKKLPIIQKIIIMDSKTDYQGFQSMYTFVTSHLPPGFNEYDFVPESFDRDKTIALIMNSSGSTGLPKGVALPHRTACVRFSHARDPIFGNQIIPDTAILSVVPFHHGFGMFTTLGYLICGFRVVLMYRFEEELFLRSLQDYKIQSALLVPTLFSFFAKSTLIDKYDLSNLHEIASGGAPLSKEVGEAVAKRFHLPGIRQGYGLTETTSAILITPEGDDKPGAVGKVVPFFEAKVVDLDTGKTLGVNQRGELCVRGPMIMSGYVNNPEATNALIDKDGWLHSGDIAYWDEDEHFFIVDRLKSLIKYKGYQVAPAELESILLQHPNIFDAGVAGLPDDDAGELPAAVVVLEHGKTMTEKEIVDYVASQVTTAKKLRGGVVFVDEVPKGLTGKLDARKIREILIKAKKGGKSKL
Chain of Focal adhesion kinase 1 (Homo sapiens) (Q05397 whole entry, looked up): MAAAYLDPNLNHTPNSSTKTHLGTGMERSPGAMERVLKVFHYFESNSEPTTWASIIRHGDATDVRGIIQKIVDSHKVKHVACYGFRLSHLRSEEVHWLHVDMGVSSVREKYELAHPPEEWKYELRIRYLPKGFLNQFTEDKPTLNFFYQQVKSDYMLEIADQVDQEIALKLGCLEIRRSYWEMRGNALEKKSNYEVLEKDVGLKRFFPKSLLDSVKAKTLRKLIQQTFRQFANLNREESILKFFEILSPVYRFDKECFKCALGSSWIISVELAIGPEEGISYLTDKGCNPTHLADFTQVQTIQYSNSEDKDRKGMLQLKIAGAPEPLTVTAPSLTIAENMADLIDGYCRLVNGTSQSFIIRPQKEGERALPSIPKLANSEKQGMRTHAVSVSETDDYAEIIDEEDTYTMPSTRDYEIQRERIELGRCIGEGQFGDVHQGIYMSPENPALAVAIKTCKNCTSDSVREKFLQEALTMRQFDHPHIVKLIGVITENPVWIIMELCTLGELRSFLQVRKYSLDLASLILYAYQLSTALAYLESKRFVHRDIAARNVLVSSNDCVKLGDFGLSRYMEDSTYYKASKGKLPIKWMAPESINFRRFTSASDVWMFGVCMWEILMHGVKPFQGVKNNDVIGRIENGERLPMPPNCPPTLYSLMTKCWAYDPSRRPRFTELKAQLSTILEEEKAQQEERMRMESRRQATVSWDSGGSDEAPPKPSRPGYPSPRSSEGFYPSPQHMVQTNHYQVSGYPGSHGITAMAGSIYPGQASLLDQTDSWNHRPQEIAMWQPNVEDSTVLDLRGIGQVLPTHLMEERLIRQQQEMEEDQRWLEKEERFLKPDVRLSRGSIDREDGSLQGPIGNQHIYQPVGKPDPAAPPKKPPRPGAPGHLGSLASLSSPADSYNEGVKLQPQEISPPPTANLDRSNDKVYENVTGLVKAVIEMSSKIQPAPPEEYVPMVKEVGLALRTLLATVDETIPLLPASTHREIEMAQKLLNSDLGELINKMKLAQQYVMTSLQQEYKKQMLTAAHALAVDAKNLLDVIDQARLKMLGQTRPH
Chain of Torsin-1A (Homo sapiens) (O14656 whole entry, looked up): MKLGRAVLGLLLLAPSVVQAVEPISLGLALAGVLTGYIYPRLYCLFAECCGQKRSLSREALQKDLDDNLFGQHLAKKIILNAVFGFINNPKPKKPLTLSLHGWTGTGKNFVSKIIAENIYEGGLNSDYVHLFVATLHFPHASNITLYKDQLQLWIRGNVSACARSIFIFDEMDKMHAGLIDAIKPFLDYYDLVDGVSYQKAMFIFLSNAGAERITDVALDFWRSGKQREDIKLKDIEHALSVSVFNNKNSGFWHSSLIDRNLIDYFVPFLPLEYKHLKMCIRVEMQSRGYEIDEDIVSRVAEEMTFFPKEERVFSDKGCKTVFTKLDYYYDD
Chain of Follistatin (Homo sapiens) (P19883 whole entry, looked up): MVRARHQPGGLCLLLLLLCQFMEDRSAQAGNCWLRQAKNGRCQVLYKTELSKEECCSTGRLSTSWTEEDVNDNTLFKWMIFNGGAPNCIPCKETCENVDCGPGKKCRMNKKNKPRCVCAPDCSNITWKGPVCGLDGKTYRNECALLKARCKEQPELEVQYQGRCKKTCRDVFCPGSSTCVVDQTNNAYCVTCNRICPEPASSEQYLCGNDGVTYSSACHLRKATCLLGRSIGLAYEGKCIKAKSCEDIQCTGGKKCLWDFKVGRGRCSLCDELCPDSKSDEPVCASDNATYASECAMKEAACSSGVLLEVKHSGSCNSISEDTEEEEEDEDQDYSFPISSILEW

Regarding `CC(C)(C)OC(=O)CC[C@@]1(C(=O)O)N=C(c2ccc(OCCCO)cc2)O[C@@H]1c1ccccc1CN=[N+]=[N-]`, the composite z-score in test [1] was 2.7; in test [2] it was 0.807; in test [3], 0.399; in [4], 0.85; in test [5], 0.367; in test [6], -0.279. Further, the composite z-score is -0.816 with Lefty1; 0.851 in test [8]; 0.48 in test [10]; 0.725 in [15]; 0.239 in test [16]; 0.0835 with Torsin-1A (Homo sapiens) [17]. In addition, the composite z-score is 0.104 in the test with Torsin-1A (Homo sapiens) [18] and -1.03 in [19]. The z-score was 0.792 in test [7]; -2.19 (inactive) in test [9]; 0.625 (inactive) in [11]; -0.21 (inactive) in test [12]; -0.128 (inactive) in test [13]; -0.912 (inactive) in test [14].
As for `C=CC[C@@H](OC(=O)Nc1ccc(OC)cc1)c1ccc(OCCO)cc1`, the composite z-score in test [1] is -0.662; in test [2] it was -0.646; in [3], -0.676; in test [4] it was -3; in [5], -0.787; in test [6], -1.6. The composite z-score in the test with Lefty1 is -0.999; in [8], -0.262; in [10], -1.2; in test [15], -1.21; in test [16] it was -0.237; with Torsin-1A (Homo sapiens) [17], -3.71. Besides, the figures for the composite z-score (with Torsin-1A (Homo sapiens) [18]; in test [19]) were -3 and -0.49, respectively. Moreover, the z-score is -0.371 in test [7]; -5.18 (inactive) in test [9]; -2.05 (inactive) in [11]; -0.542 (inactive) in [12]; 1.29 (inactive) in test [13]; 0.0646 (inactive) in test [14].
Consider `CCOC(=O)[C@H]1C/C=C/C[C@H](C(=O)OCC)C(=O)O[C@H]2[C@@H](OC)O[C@H](CO)[C@@H](OC(=O)Nc3ccc(OC)cc3)[C@@H]2OC1=O`, for which the composite z-score in test [1] is 1.96; in test [2], 1.16; in test [3] it was 0.768; in test [4] it was 0.369; in [5] it was 1.16; in test [6], 0.741. The composite z-score in the test on Lefty1 came to 0.636; in [8], 0.648; in [10], 0.314; in test [15], 0.355; in [16], 0.134; with Torsin-1A (Homo sapiens) [17], 0.494. Also, the composite z-score with Torsin-1A (Homo sapiens) [18] came to 1.64; in test [19], 0.733. Besides, the z-score in [7] is 2.61; in [9] it was -2.06 (inactive); in test [11], -3.41 (inactive); in test [12], 0.29 (inactive); in test [13], 0.484 (inactive); in [14], 0.106 (inactive).
For `COc1ccc(C(O)C2C=CC3C(=O)N(Cc4ccccc4)C(=O)C3N2n2cnnc2)c2ccccc12` (stereo not given), the composite z-score was 0.727 in test [1]; 0.782 in [2]; 1.77 in [3]; 1.01 in [4]; 0.421 in [5]; -1.54 in test [6]. The composite z-score was 0.635 in the test with Lefty1; 0.0261 in test [8]; -0.795 in test [10]; -0.677 in [15]; -0.0136 in test [16]; 1.95 in the test with Torsin-1A (Homo sapiens) [17]. The results for the composite z-score (with Torsin-1A (Homo sapiens) [18]; in [19]) were 0.432 and -0.237, respectively. Further, the z-score was -1.08 in test [7]; 1.01 (inactive) in test [9]; -3.64 (inactive) in test [11]; 0.038 (inactive) in test [12]; -0.126 (inactive) in test [13]; -0.138 (inactive) in test [14].
As to `Cc1ccc(S[C@]2(C(=O)O)CC(=O)N(Cc3ccccc3Cl)[C@@H]2c2ccc(CO)cc2)cc1`, the composite z-score in test [1] is -0.24; in test [2] it was -0.558; in test [3], -0.299; in test [4], -0.271; in [5], -0.83; in test [6], -0.26. Also, the composite z-score is -1.26 in the test on Lefty1; 0.478 in test [8]; 0.0044 in [10]; -0.868 in [15]; -0.0791 in test [16]; -0.951 in the test with Torsin-1A (Homo sapiens) [17]. In addition, the composite z-score is 0.822 with Torsin-1A (Homo sapiens) [18] and -0.259 in [19]. Besides, the z-score is -0.939 in [7]; -0.999 (inactive) in test [9]; -1.55 (inactive) in test [11]; 0.596 (inactive) in test [12]; 0.441 (inactive) in test [13]; 1.27 (inactive) in [14].
